High-throughput results (PubChem)
Compounds with a hit are over-represented: about 10% of the library has one in this group of screens.
G9a block: G9a (human) methyltransferase inhibition; Q96KQ7; G9a H3K9 monomethylation, AlphaScreen, 2 h; Potency, µM (doses to about 102 µM), hits mostly inhibitors; hit rate 8.8% among 350,000; AID 504332; note: nearly all actives have a fitted effect of over 75% in size
Target sequence (Q96KQ7 913-1193 limits assumed): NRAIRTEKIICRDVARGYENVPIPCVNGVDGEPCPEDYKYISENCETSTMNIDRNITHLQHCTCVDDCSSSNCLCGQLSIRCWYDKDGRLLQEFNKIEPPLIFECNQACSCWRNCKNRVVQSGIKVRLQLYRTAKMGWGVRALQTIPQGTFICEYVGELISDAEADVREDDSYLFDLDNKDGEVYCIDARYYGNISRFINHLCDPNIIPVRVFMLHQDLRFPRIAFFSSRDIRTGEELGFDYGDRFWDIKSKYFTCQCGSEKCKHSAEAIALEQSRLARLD
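Compounds were preincubated with 20 nM G9a for 15 min, after which biotinylated H3K9 peptide (500 nM) and SAM (20 uM) started a 2 h room-temperature reaction. Monomethylated product was quantified by antibody-based AlphaScreen chemiluminescence.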
BAZ2B block: inhibitors of human BAZ2B bromodomain | hit rate 4.4% among 360,000 | Potency, µM (highest dose often 114 µM), most hits filed as inhibitors | Q9UIF8 | AlphaScreen BAZ2B-H3K14Ac peptide displacement; note: nearly all actives have a fitted effect of over 60% in size
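AlphaScreen displacement: compounds (up to 110uM) incubated 30 min at room temperature with a preformed 50 nM BAZ2B/50 nM biotinylated H3K14Ac peptide complex in PBS pH 7.4 with Tween-20. Donor and acceptor beads at 10 ug/mL final added, 20 min light-protected before reading.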
HP1b binding inh: blocks HP1-beta chromodomain binding to methylated histone tails; Potency, µM (titrated, usually from 114 µM), actives largely listed as inhibitors; AID 540317; AlphaScreen HP1-beta / biotin-H3K9me3 peptide binding; hit rate 0.56% among 390,000; note: nearly all actives have a fitted effect of over 70% in size
Target sequence (P83916 whole entry, looked up): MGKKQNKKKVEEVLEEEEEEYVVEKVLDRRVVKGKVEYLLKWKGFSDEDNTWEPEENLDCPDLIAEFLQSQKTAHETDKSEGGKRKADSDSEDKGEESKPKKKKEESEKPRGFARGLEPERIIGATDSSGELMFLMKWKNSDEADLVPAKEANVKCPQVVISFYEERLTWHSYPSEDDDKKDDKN
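Compound inhibition of the preformed complex between 50 nM HP1-beta and 50 nM biotinylated H3K9me3 peptide was read by AlphaScreen. Buffer was PBS pH 7.4 with 0.01% Tween-20. Incubations ran 30 min at room temperature, with 10 ug/mL donor/acceptor beads.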
GLS inhibitor: blocks human kidney-isoform glutaminase activity. O94925. Potency, µM (series often up to 45.5 µM), hits mostly inhibitors. GLS enzymatic activity, qHTS titration. hit rate 0.21% among 410,000. AID 624170
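Glutamate formation by hKGA was monitored fluorometrically using coupled glutamate oxidase, HRP and Amplex Red. Substrate was added as 1 mM L-glutamine solution; incubation was 30 min at RT after an initial read.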
JMJD2A Tudor: inhibitors of human JMJD2A Tudor domain. O75164. AlphaScreen JMJD2A-Tudor / H3K4me3 peptide binding. Potency, µM (doses to about 114 µM), most hits filed as inhibitors. hit rate 4.4% among 390,000; note: nearly all actives have a fitted effect of over 50% in size
Each line names hits and unclear results; the compound was inactive in the other large screens; ! = a repeat was not active. Calls come from the whole dose curve; as a rule, active = well fitted curve in the direction sought with a large enough effect; inconclusive = small, poorly fitted or top-dose-only effect, or another doubt; inactive = no such curve, though single readings can be large; an effect the other way counts as inactive or inconclusive.

O=C(Cc1ccc(-n2cccc2)cc1)N1CCN(c2ccccc2F)CC1	G9a block 50.1µM, BAZ2B block 50.1µM, HP1b binding inh inconclusive, JMJD2A Tudor 35.5µM
COc1ccc(CN2CCN(Cc3ccc4cc(F)ccc4n3)CC2CCO)c(C)c1C (stereo unspecified)	G9a block 50µM
CC(C)Cn1c(=S)[nH]c2cc(Cl)ccc21	G9a block 6.3µM, HP1b binding inh inconclusive
CN(c1ccc(C(=O)NCc2cccs2)cc1)S(=O)(=O)c1ccccc1	none
COC(=O)CCC(=O)NNC(=O)C1CC1(c1ccccc1)c1ccccc1 (stereo unspecified)	none
O=C(c1ccc(OCCN2CCCCC2)cc1)c1c(-c2ccc(O)cc2)sc2cc(O)ccc12	G9a block 22µM!, BAZ2B block 45µM, HP1b binding inh inconclusive, JMJD2A Tudor 40µM
Clc1ccc(C2Nc3cccc4cccc(c34)N2)cc1	G9a block 35µM, BAZ2B block inconclusive, JMJD2A Tudor inconclusive
C=C(C)C(=O)Nc1cccc(C2=NOC3(C2)C[C@H](C(N)=O)N(C(=O)COc2ccc(Cl)cc2)C3)c1 (stereo partly specified)	G9a block inconclusive, BAZ2B block 6.31µM, HP1b binding inh 10µM, GLS inhibitor 10µM, JMJD2A Tudor 10µM
Cc1nc2c(C(=O)NCc3ccccc3Cl)cnn2c(C)c1Cc1ccccc1	none
COc1ccc(NC2CCCN(C(=O)CCc3ccccc3F)C2)cc1 (stereo unspecified)	G9a block 50µM, JMJD2A Tudor inconclusive
Cc1occc1C(=O)N1CCCC(N2CCN(c3cccc(C(F)(F)F)c3)CC2)C1 (stereo unspecified)	G9a block inconclusive, BAZ2B block inconclusive
CC(=O)/C=C1\C(=O)N(C)c2ccccc21	G9a block 8.9µM (no result: BAZ2B block, HP1b binding inh, GLS inhibitor, JMJD2A Tudor)
Cc1cc(C)c(C)c(OCCCN(C)C)c1	G9a block inconclusive, HP1b binding inh inconclusive, JMJD2A Tudor 20µM
Cn1cc(P(=O)(N2CCOCC2)N2CCOCC2)cc1P(=S)(N1CCOCC1)N1CCOCC1	G9a block 40µM
CC(C)(C)c1ccc(C(=O)N/C(N)=N/c2nc3ccccc3o2)cc1	none
COc1cccc(CN2CCN(Cc3nc4c(s3)CCCC4)CC2CCO)c1 (stereo unspecified)	none
COc1ccccc1NC(=S)N(Cc1ccc(C(=O)O)cc1)Cc1ccc(OC)c(OC)c1	G9a block inconclusive
CC1CCCN(CCC(=O)c2ccc(Br)cc2)C1 (stereo unspecified)	G9a block inconclusive
Cc1c(Cl)cnc(NC(=O)COC(=O)c2ccc3ncsc3c2)c1Cl	G9a block inconclusive, BAZ2B block 50µM, JMJD2A Tudor inconclusive
O=C(O)CSc1ccccc1C(=O)O	G9a block 45µM
CCOc1ccc(Nc2ccc(S(=O)(=O)N3CCN(C)CC3)cc2[N+](=O)[O-])cc1OCC	BAZ2B block inconclusive, HP1b binding inh inconclusive, JMJD2A Tudor inconclusive
Cc1ccn2c(c1)nc(=O)c1cc(S(=O)(=O)N3CCCCC3)ccc12	GLS inhibitor inconclusive
CCn1c(=O)c([N+](=O)[O-])c(N2CCN(Cc3ccc4c(c3)OCO4)CC2)c2ccccc21	G9a block 31.6µM, BAZ2B block inconclusive, HP1b binding inh inconclusive, JMJD2A Tudor inconclusive
NCCCC[C@@H]1NC(=O)c2cc([N+](=O)[O-])cc(I)c2SC[C@@H](C(N)=O)NC(=O)[C@H](Cc2ccc(O)cc2)NC1=O	G9a block 35µM, BAZ2B block inconclusive, JMJD2A Tudor inconclusive
CCCCn1c(SCC(=O)Nc2ccc3c(c2)OCCO3)nnc1C(CC)N(C)C (stereo unspecified)	none
C[C@@H]1CCCCO[C@H](CN(C)S(=O)(=O)c2ccc(F)cc2)[C@@H](C)CN([C@H](C)CO)C(=O)c2cc(NC(=O)Nc3ccc(C(F)(F)F)cc3)ccc2O1	none (no result: G9a block, BAZ2B block, HP1b binding inh, JMJD2A Tudor)
CCOC(=O)CSc1nc(N)c2c3c(sc2n1)CCCC3	G9a block 71µM
Cc1cc(N2C(=O)C3C4C=CC(C4)C3C2=O)no1 (stereo unspecified)	none
O=C(Nc1ccccn1)c1ccc(S(=O)(=O)N2CCCC2)cc1	none
COc1ccc(NCc2cc3cc(OC)ccc3[nH]c2=O)cc1	G9a block inconclusive, HP1b binding inh inconclusive, JMJD2A Tudor inconclusive
O=C(NCc1ccccc1)c1ccc(/C=N/O)nc1	G9a block 10µM, BAZ2B block 56µM, JMJD2A Tudor 7.9µM
Cc1ccc2c(c1)c1c(n2CC(O)CNC(CO)(CO)CO)CCCC1 (stereo unspecified)	G9a block 50µM, BAZ2B block inconclusive, JMJD2A Tudor inconclusive
Cc1cc(C)cc(NC(=O)Nc2cnccn2)c1	none (no result: G9a block)
COc1ccccc1N1CCN(C(=O)c2cc(-c3ccc(F)cc3)[nH]c2C)CC1	G9a block 50µM, BAZ2B block inconclusive, HP1b binding inh inconclusive, JMJD2A Tudor 56µM
CCOC(=O)c1cc(-c2ccc(OC)cc2)nn1-c1ccccc1C(=O)O	BAZ2B block inconclusive, HP1b binding inh inconclusive, GLS inhibitor 11.2µM, JMJD2A Tudor inconclusive (no result: G9a block)
COc1ccc(NC(=O)c2c(NCc3sccc3C)sc3c2CCCC3)c(OC)c1	G9a block 14.1µM, BAZ2B block inconclusive, HP1b binding inh inconclusive, JMJD2A Tudor inconclusive
COC(=O)CSc1nc(SC)nc2c1sc1nc(-c3ccco3)c3c(c12)CC(C)(C)OC3	none (no result: G9a block, BAZ2B block)
CCN(CC)CCN1C(=O)C(=O)/C(=C(/O)c2ccc(C)cc2)C1c1ccncc1 (stereo unspecified)	none (no result: HP1b binding inh, GLS inhibitor, JMJD2A Tudor)
CC[C@@]1(c2ccccc2)C(=O)N(C(=O)OC)N1C(=O)OC	G9a block 28µM
COc1ccc(NC(=O)C2CCN(S(=O)(=O)c3ccc4[nH]c(=O)ccc4c3)CC2)cc1Cl	none
COCC(C)n1c(C)cc(C(=O)CSc2nc(C)c(C)c(C)n2)c1C (stereo unspecified)	BAZ2B block inconclusive
O=C(Nc1cccnc1)c1cc(-c2cccc(Cl)c2)on1	JMJD2A Tudor 25µM!
CC1(C)CC(=O)C(=Cc2cn(CCC#N)nc2-c2ccc(F)cc2)C(=O)C1	G9a block 10µM
CCN(Cc1ccccc1)C(=O)CSc1nncn1C	G9a block 56.2µM, BAZ2B block inconclusive
O=[N+]([O-])c1cccc(S(=O)(=O)NCCCn2ccnc2)c1	BAZ2B block 50.1µM
CCOC(=O)C1=C(C)N=c2s/c(=C/c3ccccc3)c(=O)n2C1c1ccc(OC)c(OC)c1 (stereo unspecified)	none
Cc1cc(-c2ccccc2)nc(N/N=C/c2ccccc2)n1	none
O=C(Nc1ccc(Br)cc1F)c1ccc2c(c1)OCCO2	G9a block 50.1µM
CCCn1c(-c2cc(OC)c(OC)c(OC)c2)nc2nc3ccccc3nc21	none (no result: GLS inhibitor)
Cc1cc(C)nc(NCC(O)CNc2ccccc2Cl)n1 (stereo unspecified)	G9a block 7.08µM, JMJD2A Tudor 56.2µM
CCOCCc1nnc(NC(=O)C(C)Oc2ccccc2)s1 (stereo unspecified)	none
CCN1C(=O)[C@@H]2Cc3c([nH]c4ccccc34)C(c3ccc(OC)cc3)N2C1=S (stereo partly specified)	G9a block 35.5µM, JMJD2A Tudor inconclusive
Nc1ccc(N2CCN(C(=O)c3ccco3)CC2)cc1	G9a block 20µM, BAZ2B block inconclusive, JMJD2A Tudor inconclusive
O=C(NCC1CCCO1)c1ccc2c(c1)ncn2-c1cccc(F)c1 (stereo unspecified)	none
